Assay results from the supplement of paper PMC3334620.
Over roughly 33,000 sequences, “E-score (-0.5 to 0.5)” has its median near -0.054; the highest 2% begin near 0.35. The full list was thinned out, with the highest values kept by preference.

Target: T1, Stb5 (UniProt P38699)
T1 sequence: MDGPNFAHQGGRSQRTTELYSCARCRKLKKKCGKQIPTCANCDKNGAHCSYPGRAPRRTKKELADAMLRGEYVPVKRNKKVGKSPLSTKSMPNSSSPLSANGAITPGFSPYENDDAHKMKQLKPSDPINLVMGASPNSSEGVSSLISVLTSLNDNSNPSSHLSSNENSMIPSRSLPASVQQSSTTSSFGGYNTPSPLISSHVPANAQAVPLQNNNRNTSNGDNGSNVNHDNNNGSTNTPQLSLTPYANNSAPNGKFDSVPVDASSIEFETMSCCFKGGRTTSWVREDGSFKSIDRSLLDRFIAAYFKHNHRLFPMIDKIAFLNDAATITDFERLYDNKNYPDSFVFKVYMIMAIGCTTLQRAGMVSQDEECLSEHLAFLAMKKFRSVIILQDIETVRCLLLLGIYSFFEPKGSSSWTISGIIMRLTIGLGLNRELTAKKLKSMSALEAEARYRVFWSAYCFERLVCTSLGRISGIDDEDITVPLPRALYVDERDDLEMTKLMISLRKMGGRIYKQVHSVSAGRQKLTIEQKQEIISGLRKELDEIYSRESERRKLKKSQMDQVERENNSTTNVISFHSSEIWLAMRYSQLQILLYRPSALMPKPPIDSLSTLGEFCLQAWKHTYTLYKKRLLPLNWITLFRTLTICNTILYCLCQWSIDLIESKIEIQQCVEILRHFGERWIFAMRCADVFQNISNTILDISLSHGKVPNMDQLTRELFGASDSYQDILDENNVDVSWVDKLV
Assay: PBM E-score (8-mer binding enrichment) (E-score (-0.5 to 0.5)); higher = stronger / more preferred TF binding
Conditions: protein concentration: 200 nM; construct: GST-full length
Procedure: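 Universal 'all 10-mer' protein binding microarrays (Agilent AMADID 015681) probed with GST-tagged S. cerevisiae TFs (full-length or DBD) made by in vitro transcription/translation (PURExpress), about 100-200 nM. Bound TF was detected with fluorescent anti-GST. Each ungapped 8-mer (which stands for itself and its reverse complement) is scored by the PBM enrichment score (E-score), a modified Wilcoxon-Mann-Whitney statistic from -0.5 to +0.5, computed with the Universal PBM Analysis Suite. Scale: above 0.35 generally sequence-specific binding.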

Row | Sequence | PBM E-score
1 | CGCGGTCC | 0.356
2 | ACCCCGCC | 0.463
3 | CTCAAATC | -0.136
4 | GCTTCGAA | -0.0877
5 | ATCGGCAT | 0.363
6 | GTGGGTTA | -0.0789
7 | CGGCGTCA | 0.384
8 | ATCTCTGA | -0.172
9 | CCCCCGCG | 0.325
10 | AGGCGGGC | 0.275
11 | TGACGCAA | -0.174
12 | CCACTACG | -0.0468
13 | CTGCTAAA | 0.00756
14 | CTCACCGA | 0.248
15 | CGCGGGGA | 0.305
16 | AACGCCAC | -0.0588
17 | TAGCAGCA | -0.233
18 | AAGCCCGC | 0.443
19 | AATACCGA | 0.415
20 | AGCGGTGG | 0.346
21 | CAGCGCCG | 0.299
22 | ATACCGCG | 0.33

Row | Sequence | PBM E-score
23 | CTCTAATA | -0.188
24 | GGTCGGCA | 0.375
25 | CCTAGGTC | -0.15
26 | CGCGGTGC | 0.378
27 | ATACCCCC | 0.351
28 | TACGCAGA | -0.163
29 | GGTGCTCA | 0.0877
30 | CGGGATTA | 0.471
31 | CGCGGCTA | 0.3
32 | AGCCGGCC | 0.111
33 | GAGCCAGC | 0.00015
34 | AGGAATTA | -0.00087
35 | AGGCATCC | -0.261
36 | TTCACCAA | -0.0231
37 | ATCCCGAG | 0.161
38 | TCCGCCGA | 0.346
39 | AATCCCGC | 0.398
40 | AAACCAGG | -0.00613
41 | CCACCGCG | 0.3
42 | ACCCACGT | -0.257
43 | AACGGGGC | 0.294
44 | AGCACCTG | -0.14

Row | Sequence | PBM E-score
45 | AGTTCCGG | 0.333
46 | CGGCCCTA | 0.426
47 | GGGGTGCA | 0.0203
48 | GCAGTTCA | -0.151
49 | AGGGATTA | 0.0519
50 | CTCCGGTA | 0.316
51 | AGTGGCAA | -0.04
52 | CCCCGATA | 0.339
53 | CTTCAGTC | -0.0437
54 | AAATACCG | 0.432
55 | CACTCTCA | -0.237
56 | CATCACCG | 0.251
57 | GCACAGAC | 0.0491
58 | ACGCCGCA | 0.354
59 | CCCCCGCA | 0.154
60 | CACCGTCG | 0.373
61 | CTCAATCA | -0.00421
62 | CACGCCTG | -0.158
63 | CCGCGGCA | 0.367
64 | TCGCTAGA | -0.243
65 | GATCTAAC | -0.143
66 | AGACTCCA | -0.139

Row | Sequence | PBM E-score
67 | AGTACCCG | 0.0305
68 | CAACGCCG | 0.318
69 | CACCGGTA | 0.408
70 | AGGACCGA | 0.33
71 | ACGAGGCA | -0.206
72 | AGAAACCA | -0.212
73 | GGGGCGGA | 0.293
74 | ACCCCGGG | 0.392
75 | GCCCTTAA | 0.191
76 | CCGACCGC | 0.284
77 | ATGTTCCG | 0.249
78 | AGGTTTTA | 0.0721
79 | AAATAGAT | 0.104
80 | AACCGCAC | 0.00707
81 | CTCCGAGC | 0.102
82 | GTTTTCGA | -0.115
83 | AACGGACC | 0.38
84 | ACACTTAA | -0.117
85 | CCCTTGGC | -0.224
86 | AACCGCGG | 0.347
